Our source for the growth values is PubChem BioAssay (NCI).

Molecules are shown by their SMILES. About 83,000 compounds went through this panel and 20% of them were active in at least one assay; those are over-represented in the sample as a whole.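 In brief: 96-well plates, 48 h treatment, single concentration, percent growth endpoint.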 Unmarked numbers belong to inactive results. The source made the active and inactive calls. How the source made its calls: active means growth percent below 10; inactive means the rest.

The test deals with SK-OV-3 ovarian. The experiment in a line: NCI-60 one-dose screen, 48 h (100 = growth as untreated, 0 = no growth, -100 = all killed). As to conditions: 10 µM unless noted.
With `COc1c(F)ccc(C(=O)Nc2ccc3nc(NC(=O)C4CCCN(S(=O)(=O)C5CC5)C4)sc3c2)c1F` (configuration not stated), the growth is 43.7%. Take `CCOC(=O)C1=C(N)N(c2ccccc2)C2=C(C(=O)CC(C)(C)C2)C1c1ccc(N2CCOCC2)cc1` (configuration not stated): the growth was 102%. In the case of `OCC1(CCCc2ccccc2)CCCN(c2nccc3ccccc23)C1` (configuration not stated), the growth was 57.7%.

Consider `COc1ccc(/C=N/NC(=O)Cn2nc(Cc3ccc(OC)cc3)c3onc(C)c3c2=O)cc1`, for which the growth was 25.9%.

For the molecule `O=[N+]([O-])c1ccc(/C=C/c2nc3ccccc3n3c(=S)[nH]nc23)cc1`, the growth was 105%.

`COC(=O)/C=C/c1cccc2c1C(=O)NC(C)(c1cc3ccccc3oc1=O)N2` (configuration not stated): the growth was 41.7%. As to `CCN(CC)c1ccc(/C=N/Nc2nc(-c3ccc(Br)cc3)cs2)c(O)c1`, the growth was 103%. Next, `O=C(c1ccccc1)C(c1c[nH]c2ccccc12)c1c[nH]c2ccccc12`: 94.2%; `CC1(C)CC[C@]2(C(=O)Nc3ccc(Br)cc3)CC[C@]3(C)C(=CCC4[C@@]5(C)C[C@@H](O)[C@H](O)[C@@](C)(CO)C5CC[C@]43C)C2C1` (some centres not stated): 4.34% (active). For the molecule `CC(/C=C1\SC(=S)N(CCCC(=O)NC(CC(C)C)C(=O)O)C1=O)=C\c1ccccc1` (configuration not stated), the growth is 106%. Consider `Cn1cc(-c2cc(N)n3nc(-c4cn(C)c5ccccc45)cc3n2)c2cc(Br)ccc21`, for which the growth was 38.9%. Under `Cc1ccc(NCC(=O)Cn2cc(COc3ccc(C=Nc4cnc5ccccc5c4)cc3)nn2)cc1` stands 98.4%.

On to `Cc1ccc([C@H]2C(C(=O)c3ccc(Cl)cc3)C3(N[C@@H]2c2ccccc2)C(=O)Nc2ccc(Cl)cc23)cc1` (some centres not stated), for which the growth is 67.4%.

For `Cc1cc2nc3c4ccccc4n(CCNCCN(C)C)c3nc2cc1C`, the growth is 68.8%. In the case of `Cc1ccccc1[C@H]1C(C(=O)c2ccc(Cl)cc2)C2(N[C@@H]1c1ccccc1)C(=O)Nc1ccc(Br)cc12` (some centres not stated), the growth is 33.4%. Under `CC(C)c1sc(NC(=O)c2cc(NC(=O)c3cc(NC(=O)c4cscn4)cn3C)cn2C)nc1C(=O)NCCCN(C)C` stands -14.5% (active). Under `CC(=O)OC[C@@]1(C)C2CC[C@]3(C)C(CC=C4C5CC(C)(C)CC[C@]5(C(=O)Nc5ccc(C)cc5)CC[C@]43C)[C@@]2(C)C[C@@H](OC(C)=O)[C@@H]1OC(C)=O` (some centres not stated) stands 54.3%; under `O=C1CC(Sc2n[nH]c(-c3ccncc3)n2)C(=O)N1c1ccc(Br)cc1` (configuration not stated), 108%. Next, `COc1cc2c3c(n(CCCN4CCC[C@@H]4CO)c(=O)c2cc1OC)-c1cc2c(cc1C3=O)OCO2`: 27.1%.

In the case of `C=C1CCC2C3(C)COC(c4ccc(F)cc4)OC3CCC2(C)C1C/C=C1/C(=O)OCC1O` (configuration not stated), the growth is 40.5%. Under `Cc1sc(C(NC(=O)OCCn2c([N+](=O)[O-])cnc2C)C(F)(F)Cl)nc1-c1ccc(OC(F)(F)F)cc1` (configuration not stated) stands -84.8% (active); under `CC1[C@H]2[C@H](C[C@H]3[C@@H]4CC=C5c6sc(Nc7ccccc7F)nc6CC[C@]5(C)[C@H]4CC[C@@]32C)O[C@]12CC[C@@H](C)CO2` (some centres not stated), -19.5% (active); under `O=C(c1ccccc1)c1ccc2nc(-c3cccc(Cl)c3)[nH]c2c1`, 99.9%. Next, `OCNc1ccc(-n2cnc3cc(-c4ccc(O)cc4)ccc32)cc1C(F)(F)F`: 54.7%; `CCOC(=O)C(N=Nc1ccc(S(=O)(=O)N=C(N)N)cc1)C(C)=O` (configuration not stated): 138%; `CCOC(=O)/C=C/c1cccc2c1C(=O)NC(C)(c1cc3cc(Cl)ccc3oc1=O)N2` (configuration not stated): -0.634% (active). Next, `C#CCOc1cc(N(CC)CC)ccc1C(C(=O)NC(C)(C)C)N(C(=O)C1CCc2cc(F)ccc2O1)c1ccc(Br)cc1` (configuration not stated): 95.3%; `CCCCCCCCc1ccc(C(=O)Nc2ccc(C)cc2C(=O)O)cc1C`: 100%; `C#CCOc1cc(N(CC)CC)ccc1C(C(=O)NC(C)(C)C)N(C(=O)C1CCc2cc(F)ccc2O1)c1ccc(F)c(Cl)c1` (configuration not stated): 73.1%. With `CCOC(=O)C1=C(N)N(c2ccccc2)C2=C(C(=O)CC(C)(C)C2)C1c1ccc([N+](=O)[O-])cc1` (configuration not stated), the growth was 105%. With `C=C1CC[C@@H]2[C@]3(C)COC(c4ccccc4)O[C@@H]3CC[C@@]2(C)[C@@H]1C/C=C1/C(=O)OCC1OC(C)=O` (some centres not stated), the growth was 93.7%. For the molecule `C#C[C@]1(O)CC[C@H]2[C@@H]3CC=C4c5sc(-c6ccc([N+](=O)[O-])cc6)nc5CC[C@]4(C)[C@H]3CC[C@@]21C`, the growth was 53%.
